# Measured values taken from article PMC7862700, “An all-to-all approach to the identification of sequence-specific readers for epigenetic DNA modifications on cytosine”.
# Legend:
# Test in all cases: DAPPL (digital affinity profiling via proximity ligation, sequencing); 10 mM Tris-HCl pH 7.5, 50 mM NaCl, 1 mM DTT, 4% glycerol, room temperature, 30 min; GST-TFs on glutathione beads, 16-mer random dsDNA library, 0.1% formaldehyde crosslink after washing; high values mean tight binding
# Conditions in all cases: protein: recombinant; tags: N-terminal GST; dsDNA, one strand shown
# ERG = target: T1, ERG (Homo sapiens, UniProt P11308 1-479)
# T1 sequence: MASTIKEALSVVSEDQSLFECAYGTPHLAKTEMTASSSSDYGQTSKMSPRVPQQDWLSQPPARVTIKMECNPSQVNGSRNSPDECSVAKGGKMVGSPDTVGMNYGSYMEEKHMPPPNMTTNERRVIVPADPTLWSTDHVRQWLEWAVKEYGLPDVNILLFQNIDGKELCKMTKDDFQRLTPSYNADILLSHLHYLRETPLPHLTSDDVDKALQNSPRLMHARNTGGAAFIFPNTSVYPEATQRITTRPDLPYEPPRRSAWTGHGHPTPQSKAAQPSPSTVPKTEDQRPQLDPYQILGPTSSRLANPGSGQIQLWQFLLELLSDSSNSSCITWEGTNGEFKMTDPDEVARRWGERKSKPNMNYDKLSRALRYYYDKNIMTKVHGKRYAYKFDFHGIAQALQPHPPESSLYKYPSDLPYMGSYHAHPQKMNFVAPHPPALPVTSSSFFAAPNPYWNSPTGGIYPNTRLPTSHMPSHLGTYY
# Method in brief: (§1)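 Yeast served to express human transcription factors as GST fusions, which were then captured on glutathione beads and labelled with DNA barcodes. Pooled with a tag-only sample, they were incubated with 200 nmole of a 16-mer random double-stranded DNA library for 30 min at room temperature in Tris/NaCl/DTT/glycerol buffer, washed, crosslinked with 0.1% formaldehyde, ligated by proximity, amplified by PCR and sequenced. Dividing each hexamer's read frequency for a factor by its frequency for the tag-only sample gives the binding signal.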
# ELF1 = ELF1 (Homo sapiens, UniProt P32519 1-619)
# Method in brief: as §1
# EHF = target: T2, EHF (Homo sapiens, UniProt Q9NZC4 1-300)
# T2 sequence: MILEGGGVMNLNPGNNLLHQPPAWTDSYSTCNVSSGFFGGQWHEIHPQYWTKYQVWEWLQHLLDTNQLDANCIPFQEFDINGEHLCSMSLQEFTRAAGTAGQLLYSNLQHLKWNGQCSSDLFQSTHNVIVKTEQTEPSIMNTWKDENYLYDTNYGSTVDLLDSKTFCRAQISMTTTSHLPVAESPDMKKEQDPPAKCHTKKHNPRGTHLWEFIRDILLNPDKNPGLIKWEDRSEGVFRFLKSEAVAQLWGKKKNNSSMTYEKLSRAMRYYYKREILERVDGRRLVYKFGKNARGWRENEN
# Method in brief: as §1
# SPIB = SPIB (Homo sapiens, UniProt Q01892 1-262)
# Method in brief: as §1
# ELK3 = target: T3, ELK3 (Homo sapiens, UniProt P41970 1-407)
# T3 sequence: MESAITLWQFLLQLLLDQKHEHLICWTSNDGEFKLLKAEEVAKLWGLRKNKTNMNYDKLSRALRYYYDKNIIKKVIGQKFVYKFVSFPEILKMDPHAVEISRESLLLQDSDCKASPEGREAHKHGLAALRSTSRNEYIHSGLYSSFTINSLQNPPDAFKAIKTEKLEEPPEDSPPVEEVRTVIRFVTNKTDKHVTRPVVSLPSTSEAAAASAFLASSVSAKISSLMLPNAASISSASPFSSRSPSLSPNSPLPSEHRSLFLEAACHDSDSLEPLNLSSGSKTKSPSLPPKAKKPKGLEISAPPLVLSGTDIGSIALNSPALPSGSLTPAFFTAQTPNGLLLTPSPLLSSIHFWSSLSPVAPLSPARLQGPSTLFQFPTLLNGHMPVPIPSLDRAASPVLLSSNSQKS
# Method in brief: as §1
# ELF4 = ELF4 (Homo sapiens, UniProt Q99607 1-663)
# Method in brief: as §1
# ERF = target: T4, ERF (Homo sapiens, UniProt P50548 1-548)
# T4 sequence: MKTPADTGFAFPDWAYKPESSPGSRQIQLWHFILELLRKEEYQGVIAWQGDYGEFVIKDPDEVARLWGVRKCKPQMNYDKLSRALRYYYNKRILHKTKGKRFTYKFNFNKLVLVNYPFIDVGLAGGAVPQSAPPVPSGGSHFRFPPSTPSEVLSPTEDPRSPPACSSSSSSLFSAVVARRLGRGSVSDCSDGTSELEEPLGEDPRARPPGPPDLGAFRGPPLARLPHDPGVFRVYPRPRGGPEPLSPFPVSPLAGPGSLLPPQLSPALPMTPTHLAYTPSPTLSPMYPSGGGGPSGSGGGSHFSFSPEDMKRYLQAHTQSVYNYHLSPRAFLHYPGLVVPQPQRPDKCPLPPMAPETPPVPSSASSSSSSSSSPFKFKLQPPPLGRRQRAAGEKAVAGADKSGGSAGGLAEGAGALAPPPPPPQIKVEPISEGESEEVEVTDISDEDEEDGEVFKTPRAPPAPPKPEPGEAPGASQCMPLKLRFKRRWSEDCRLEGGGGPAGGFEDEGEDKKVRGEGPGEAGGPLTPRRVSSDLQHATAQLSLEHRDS
# Method in brief: as §1
# ETS2 = target: T5, ETS2 (Homo sapiens, UniProt P15036 1-469)
# T5 sequence: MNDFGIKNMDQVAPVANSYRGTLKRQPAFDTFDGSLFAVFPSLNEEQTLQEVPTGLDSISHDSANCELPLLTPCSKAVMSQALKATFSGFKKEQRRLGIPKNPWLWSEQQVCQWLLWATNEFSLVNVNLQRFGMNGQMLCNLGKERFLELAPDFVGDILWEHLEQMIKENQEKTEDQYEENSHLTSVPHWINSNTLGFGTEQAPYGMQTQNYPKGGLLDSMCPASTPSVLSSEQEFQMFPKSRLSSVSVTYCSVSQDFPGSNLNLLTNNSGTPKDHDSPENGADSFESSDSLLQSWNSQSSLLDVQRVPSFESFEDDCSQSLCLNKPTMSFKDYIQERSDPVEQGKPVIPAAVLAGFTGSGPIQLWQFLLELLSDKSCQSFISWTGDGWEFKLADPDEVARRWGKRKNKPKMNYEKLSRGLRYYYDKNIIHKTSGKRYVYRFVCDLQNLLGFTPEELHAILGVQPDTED
# Method in brief: as §1
# ETV7 = target: T6, ETV7 (Homo sapiens, UniProt Q9Y603 1-341)
# T6 sequence: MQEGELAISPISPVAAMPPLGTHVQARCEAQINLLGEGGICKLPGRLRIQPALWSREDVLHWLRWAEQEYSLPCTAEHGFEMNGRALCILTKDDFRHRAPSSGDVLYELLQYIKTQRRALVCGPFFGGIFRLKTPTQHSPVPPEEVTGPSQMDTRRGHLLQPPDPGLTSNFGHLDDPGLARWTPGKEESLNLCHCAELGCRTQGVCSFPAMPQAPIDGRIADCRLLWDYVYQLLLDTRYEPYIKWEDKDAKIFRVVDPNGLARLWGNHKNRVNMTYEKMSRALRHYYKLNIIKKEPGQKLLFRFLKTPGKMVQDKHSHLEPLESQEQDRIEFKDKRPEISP
# Method in brief: as §1
# ETV3 = target: T7, ETV3 (Homo sapiens, UniProt P41162-2 1-143)
# T7 sequence: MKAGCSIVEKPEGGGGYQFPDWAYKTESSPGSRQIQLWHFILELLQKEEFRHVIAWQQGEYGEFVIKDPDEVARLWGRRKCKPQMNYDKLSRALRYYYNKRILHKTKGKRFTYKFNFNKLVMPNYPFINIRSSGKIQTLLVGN
# Method in brief: as §1
# ETV6 = ETV6 (Homo sapiens, UniProt P41212 1-452)
# Method in brief: as §1
# ELK1 = target: T8, ELK1 (Homo sapiens, UniProt P19419 1-428)
# T8 sequence: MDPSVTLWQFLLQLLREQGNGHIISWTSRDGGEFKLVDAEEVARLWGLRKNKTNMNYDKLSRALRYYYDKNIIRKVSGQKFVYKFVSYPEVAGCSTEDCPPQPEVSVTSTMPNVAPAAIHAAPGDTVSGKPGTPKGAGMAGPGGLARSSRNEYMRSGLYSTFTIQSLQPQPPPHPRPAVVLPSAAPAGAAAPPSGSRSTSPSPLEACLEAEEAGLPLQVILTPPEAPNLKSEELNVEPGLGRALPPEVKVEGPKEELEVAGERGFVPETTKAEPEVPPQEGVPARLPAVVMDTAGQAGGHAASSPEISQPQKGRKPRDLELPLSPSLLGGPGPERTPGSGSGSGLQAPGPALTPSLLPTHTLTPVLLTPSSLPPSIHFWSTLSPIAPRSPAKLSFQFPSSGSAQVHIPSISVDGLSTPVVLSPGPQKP
# Method in brief: as §1
# ELK4 = target: T9, ELK4 (Homo sapiens, UniProt P28324-2 1-405)
# T9 sequence: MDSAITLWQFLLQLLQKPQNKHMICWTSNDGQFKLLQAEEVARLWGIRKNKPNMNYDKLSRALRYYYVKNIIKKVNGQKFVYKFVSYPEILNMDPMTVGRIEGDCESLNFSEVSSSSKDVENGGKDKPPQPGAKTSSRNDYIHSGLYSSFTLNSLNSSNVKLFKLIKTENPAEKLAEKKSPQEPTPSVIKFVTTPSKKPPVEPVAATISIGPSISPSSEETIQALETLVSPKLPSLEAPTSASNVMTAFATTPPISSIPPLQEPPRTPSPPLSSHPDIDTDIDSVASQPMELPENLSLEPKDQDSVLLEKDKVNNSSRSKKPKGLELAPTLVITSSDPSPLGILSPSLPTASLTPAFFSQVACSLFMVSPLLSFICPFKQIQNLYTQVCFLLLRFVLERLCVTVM
# Method in brief: as §1
# ELF3 = target: T10, ELF3 (Homo sapiens, UniProt P78545 1-371)
# T10 sequence: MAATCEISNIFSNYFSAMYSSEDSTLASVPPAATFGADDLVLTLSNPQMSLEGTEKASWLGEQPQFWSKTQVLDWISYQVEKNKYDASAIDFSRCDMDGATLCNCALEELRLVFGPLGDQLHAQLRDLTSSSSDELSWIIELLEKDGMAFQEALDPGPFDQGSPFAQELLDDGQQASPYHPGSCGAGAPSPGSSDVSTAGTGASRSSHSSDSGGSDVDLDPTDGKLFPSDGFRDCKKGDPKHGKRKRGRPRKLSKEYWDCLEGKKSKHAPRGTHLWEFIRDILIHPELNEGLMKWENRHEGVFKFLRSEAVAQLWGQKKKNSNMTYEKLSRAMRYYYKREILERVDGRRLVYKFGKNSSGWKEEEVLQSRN
# Method in brief: as §1
# Sequence of ELF1 (P32519 whole entry): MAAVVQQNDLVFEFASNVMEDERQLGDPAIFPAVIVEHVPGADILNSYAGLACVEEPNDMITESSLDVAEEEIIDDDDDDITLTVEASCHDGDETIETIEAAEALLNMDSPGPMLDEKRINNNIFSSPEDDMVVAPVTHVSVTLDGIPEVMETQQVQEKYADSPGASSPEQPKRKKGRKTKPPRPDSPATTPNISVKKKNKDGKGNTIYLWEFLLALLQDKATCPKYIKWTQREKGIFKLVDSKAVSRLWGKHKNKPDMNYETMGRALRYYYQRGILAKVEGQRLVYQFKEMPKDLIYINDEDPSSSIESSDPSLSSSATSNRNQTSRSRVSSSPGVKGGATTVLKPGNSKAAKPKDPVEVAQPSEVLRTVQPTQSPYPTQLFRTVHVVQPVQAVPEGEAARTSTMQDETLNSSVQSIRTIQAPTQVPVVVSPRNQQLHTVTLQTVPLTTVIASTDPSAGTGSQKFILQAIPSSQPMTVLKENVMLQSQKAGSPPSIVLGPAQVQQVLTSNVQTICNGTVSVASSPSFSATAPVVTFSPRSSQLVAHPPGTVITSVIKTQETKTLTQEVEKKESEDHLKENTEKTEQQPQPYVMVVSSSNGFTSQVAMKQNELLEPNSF
# Sequence of ETV6 (P41212 whole entry): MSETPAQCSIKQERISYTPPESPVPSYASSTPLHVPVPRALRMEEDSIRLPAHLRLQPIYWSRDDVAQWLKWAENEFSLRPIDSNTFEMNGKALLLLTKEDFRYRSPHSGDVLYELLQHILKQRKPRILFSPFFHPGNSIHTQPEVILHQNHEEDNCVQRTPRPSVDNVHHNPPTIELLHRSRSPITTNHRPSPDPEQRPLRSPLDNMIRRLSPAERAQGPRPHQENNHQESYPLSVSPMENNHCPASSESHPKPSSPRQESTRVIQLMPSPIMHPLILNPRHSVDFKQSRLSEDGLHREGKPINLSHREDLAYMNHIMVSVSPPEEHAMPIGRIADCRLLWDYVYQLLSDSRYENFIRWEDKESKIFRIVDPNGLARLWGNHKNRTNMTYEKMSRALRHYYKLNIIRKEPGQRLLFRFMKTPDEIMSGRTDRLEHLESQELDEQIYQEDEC
# Sequence of ELF4 (Q99607 whole entry): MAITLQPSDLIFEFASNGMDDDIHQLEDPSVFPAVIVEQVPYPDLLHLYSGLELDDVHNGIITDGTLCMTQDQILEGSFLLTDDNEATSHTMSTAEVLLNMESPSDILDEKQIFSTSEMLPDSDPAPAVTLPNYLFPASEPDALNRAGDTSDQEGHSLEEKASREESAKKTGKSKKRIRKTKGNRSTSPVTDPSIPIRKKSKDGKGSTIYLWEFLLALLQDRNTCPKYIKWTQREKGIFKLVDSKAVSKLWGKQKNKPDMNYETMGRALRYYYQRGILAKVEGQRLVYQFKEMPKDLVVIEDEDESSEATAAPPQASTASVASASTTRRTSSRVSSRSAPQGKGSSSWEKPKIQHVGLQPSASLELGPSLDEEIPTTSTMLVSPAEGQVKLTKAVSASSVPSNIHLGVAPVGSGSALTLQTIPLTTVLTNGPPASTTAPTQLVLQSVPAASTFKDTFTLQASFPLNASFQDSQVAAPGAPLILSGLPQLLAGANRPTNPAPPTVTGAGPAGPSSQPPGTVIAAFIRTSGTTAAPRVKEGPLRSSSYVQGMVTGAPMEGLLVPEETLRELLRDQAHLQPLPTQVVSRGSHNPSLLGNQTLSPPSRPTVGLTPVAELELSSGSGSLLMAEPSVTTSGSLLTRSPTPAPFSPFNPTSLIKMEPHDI
# Sequence of SPIB (Q01892 whole entry): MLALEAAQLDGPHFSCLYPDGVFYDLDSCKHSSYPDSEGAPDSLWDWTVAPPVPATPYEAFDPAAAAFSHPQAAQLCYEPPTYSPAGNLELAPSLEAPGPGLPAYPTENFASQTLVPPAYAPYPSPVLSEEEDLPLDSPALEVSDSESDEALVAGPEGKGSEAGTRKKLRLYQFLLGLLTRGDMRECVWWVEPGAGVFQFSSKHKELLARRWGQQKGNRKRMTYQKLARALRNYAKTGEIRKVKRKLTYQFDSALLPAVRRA
Sequence,binding signal (ERG),binding signal (ELF1),binding signal (EHF),binding signal (SPIB),binding signal (ELK3),binding signal (ELF4),binding signal (ERF),binding signal (ETS2),binding signal (ETV7),binding signal (ETV3),binding signal (ETV6),binding signal (ELK1),binding signal (ELK4),binding signal (ELF3)
CCACCG,"1.03 fold enrichment (6-mer frequency, TF over GST control)","1.01 fold enrichment (6-mer frequency, TF over GST control)","1.07 fold enrichment (6-mer frequency, TF over GST control)","1.09 fold enrichment (6-mer frequency, TF over GST control)","1.06 fold enrichment (6-mer frequency, TF over GST control)","1.11 fold enrichment (6-mer frequency, TF over GST control)","1.2 fold enrichment (6-mer frequency, TF over GST control)","1.02 fold enrichment (6-mer frequency, TF over GST control)","1.06 fold enrichment (6-mer frequency, TF over GST control)","1.04 fold enrichment (6-mer frequency, TF over GST control)","1.06 fold enrichment (6-mer frequency, TF over GST control)",–,–,–
CATAGT,–,"1.01 fold enrichment (6-mer frequency, TF over GST control)",–,–,–,–,"1.13 fold enrichment (6-mer frequency, TF over GST control)","1.03 fold enrichment (6-mer frequency, TF over GST control)","1.11 fold enrichment (6-mer frequency, TF over GST control)",–,–,"1.03 fold enrichment (6-mer frequency, TF over GST control)","1.14 fold enrichment (6-mer frequency, TF over GST control)","1.07 fold enrichment (6-mer frequency, TF over GST control)"
